Only a selection was taken, and hits are over-represented in it overall.
D1 mod – allosteric modulators of human D1 dopamine receptor | AID 641 | hit rate 5.9% among 58,000 | B-score at 10 µM | HEK293 D1, CRE-luciferase, dopamine EC30 potentiation; actives deviate in either direction | P21728;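 active means luminescence count or its row- and column-corrected plate score outside the 99.7% band of the plate's sample wells, on either side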
hDAT+cocaine – human DAT dopamine uptake with cocaine, either direction; LLC-PK1 hDAT cells, [14C]-dopamine uptake with cocaine IC80; actives deviate in either direction; B-score at 10 µM; hit rate 1.3% among 110,000; AID 449768;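 active means Z score or B-score, a plate-position-corrected score, falls beyond the plate's 99.7% confidence bounds, in either direction; inactive means both scores lie inside the 99.7% bounds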
EphB4 ephrin blk – blocks human EphB4 binding to ephrin-B2; AID 720; hit rate 0.15% among 97,000; EphB4 LBD / TNYL-RAW-Alexa532 peptide, fluorescence polarization; inhibition, % at 7 µM;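 active means inhibition above the screen-wide mean inhibition plus 3 SD, cut at about 15% in these data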
D1 PAM confirm – confirmation of human D1 dopamine receptor allosteric modulators. shares compounds with D1 mod. HEK293 D1 CRE-luciferase, dopamine EC30 potentiation; active compounds read high. luminescence at 10 µM. hit rate 88% among 2,200. AID 642;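 active means luminescence in either of two replicates above the same-plate mean plus 3 SD of the low-dose dopamine control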
D1 no dopamine – secondary test of D1 modulators: activity without dopamine; shares compounds with D1 mod; HEK293 D1 CRE-luciferase, luminescence, no dopamine; active compounds read high; luminescence at 10 µM; hit rate 0.8% among 1,900; AID 646; in the data active means luminescence above about 3900
Isoprot counter – alters isoproterenol CRE-luciferase response in HEK293 cells; AID 647; hit rate 63% among 2,200; calls only at 10 µM; shares compounds with D1 mod; HEK293 D1 CRE-luciferase, isoproterenol EC30 counter-screen;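 active means luminescence in either replicate above plate mean of wells with a partly effective reference agonist dose plus 3 SD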;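 further: isoproterenol raises cAMP through native beta-adrenoceptor Gs so signal bypasses D1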
Large screens that a line does not name were inactive (follow-up assays come after a bar, where shown).

CCOC(=O)c1ccccc1-n1c(C)cc(C2N=C(N)Nc3nc4ccccc4n32)c1C (stereo unspecified)	none (no result: D1 mod)
CN(Cc1ccccc1)c1nc2c(c(=O)[nH]c(=O)n2C)n1CCOc1ccccc1	D1 mod 6.8 | D1 PAM confirm 12188 | D1 no dopamine inactive | Isoprot counter active
CCCCCc1nc(N)c(C#N)c(-c2ccco2)c1CCCC	none (no result: D1 mod)
CCOC(=O)C1=CN(C)C=C(C(=O)OCC)C1c1ccsc1	D1 mod 5.8 | D1 PAM confirm inactive | D1 no dopamine inactive | Isoprot counter inactive
O=c1[nH]cnc2scc(-c3ccccc3)c12	none (no result: D1 mod)
CC(=O)Nc1ccc(Oc2cc(C#N)c(C#N)cc2N2CCOCC2)cc1	none (no result: D1 mod)
O=C(Nc1ccc2snnc2c1)N1CCSCC1	none
COc1ccccc1S(=O)(=O)Cc1ccc(C(=O)N2CCCC2)o1	none
O=C(NCc1ccco1)C1CC(c2ccc(C(F)(F)F)cc2)=NO1 (stereo unspecified)	none (no result: D1 mod, EphB4 ephrin blk)
COc1ccc(Cn2cc(F)c(=O)n(CCC(C)C)c2=O)cc1[N+](=O)[O-]	none (no result: D1 mod)
CNc1c([N+](=O)[O-])cnn1-c1ccc(Cl)cc1	none (no result: D1 mod)
CCCNc1nc(N2CCOCC2)nc(N2CCOCC2)n1	none
CCOC(=O)c1cc2c(=O)n3ccccc3nc2n(CCOC)c1=NC(=O)c1ccncc1	none
NC(=O)CC(NC(=O)Cc1ccc(Br)cc1)c1ccc(N2CCC(Cc3ccccc3)CC2)c([N+](=O)[O-])c1 (stereo unspecified)	none (no result: D1 mod, EphB4 ephrin blk)
COc1ccc(-c2noc(CCC(=O)NC3CCCCC3)n2)cc1OC	none
COc1ccc(-c2noc(CSc3nc(-c4ccccc4)cc(=O)[nH]3)n2)cc1OC	D1 mod 7.6 | D1 PAM confirm 7928 | Isoprot counter active
Cc1c(C)c2ccc(OC3CCCCC3=O)cc2oc1=O (stereo unspecified)	D1 mod 2.5 (no result: hDAT+cocaine, EphB4 ephrin blk) | D1 PAM confirm 6564 | D1 no dopamine inactive | Isoprot counter inactive
COc1ccc(S(=O)(=O)NNC(=O)c2csc(-n3nc(C)cc3C(F)(F)F)n2)cc1	none (no result: D1 mod)
Cc1cc(NCCCn2ccnc2)n2c(nc3ccccc32)c1C#N	D1 mod 3.87 | D1 PAM confirm 7832 | D1 no dopamine inactive | Isoprot counter inactive
CCN1C(=O)N[C@@H](CCc2ccccc2)[C@@H](C(=O)OC)[C@H]1C	none (no result: D1 mod, EphB4 ephrin blk)
COC(=O)[C@H]1[C@@H](C)N(Cc2ccccc2)C(=O)N[C@H]1c1cccc(C(F)(F)F)c1	none (no result: D1 mod, EphB4 ephrin blk)
COc1cccc(Oc2cnc(N)nc2-c2ccc(OC)cc2O)c1	D1 mod 15 | D1 PAM confirm 22464 | D1 no dopamine inactive | Isoprot counter active
O=C(O)c1ccc(-c2ccc(O)c(F)c2)cc1	D1 mod 5.93 | D1 PAM confirm 7760 | D1 no dopamine inactive | Isoprot counter active
CCOC(=O)C1CCCN(C(=O)Cc2ccc(Cl)cc2)C1 (stereo unspecified)	none (no result: D1 mod)
Cc1ccc2c(c1)N(CCCC(=O)NCCCN1CCCC1=O)C(=O)CO2	none (no result: hDAT+cocaine, EphB4 ephrin blk)
COc1ccc(CN2CCCCC2C(=O)Nc2ccc(OC)c(OC)c2)cc1OC (stereo unspecified)	D1 mod 7.2 | D1 PAM confirm 14900 | D1 no dopamine inactive | Isoprot counter active
COc1cc(O)oc1C=Nc1ccc(C(F)(F)F)cc1	none (no result: D1 mod)
O=C(Nc1nnc(C2CC2)s1)c1ccc(S(=O)(=O)c2ccccc2)cc1	none (no result: D1 mod)
Cc1cc(N2CCOCC2)nc(NCc2ccccc2)n1	none (no result: D1 mod)
O=C(Nc1ccccc1-c1ccccc1)c1cnccn1	D1 mod 5.2 | D1 PAM confirm 9324 | D1 no dopamine inactive | Isoprot counter active
CCOC(=O)c1cc2c(=O)n3ccccc3nc2n(CCOC)c1=NC(=O)C(C)(C)C	none
CCCC(=O)c1c(NC(C)C)cc(C)oc1=O	D1 mod 5.7 (no result: EphB4 ephrin blk) | D1 PAM confirm 12004 | D1 no dopamine inactive | Isoprot counter active
Cc1cc2cc3c(cc2nc1SCC(=O)N1c2ccccc2CC1C)OCO3 (stereo unspecified)	none (no result: D1 mod)
c1ccc(-c2nnc3sc(CN4CCc5ccccc54)cn23)cc1	D1 mod 2.6 | D1 PAM confirm 15088 | D1 no dopamine inactive | Isoprot counter inactive
Cc1ccc(O)c(N=Nc2ccccc2)n1	none (no result: D1 mod, EphB4 ephrin blk)

Source: PubChem (several laboratories)
